SMN2 splice up: qHTS Assay for Enhancers of SMN2 Splice Variant Expression. Potency, µM (top dose mostly 46.1 µM), for inactives: at the highest dose activity change, positive = activation, actives largely listed as activators. HEK293 SMN2-luciferase splicing reporter, luminescence, 30-36 h. 2.8% of 210,000 active; note: % of control where 0% means no effect; nearly all actives have a fitted effect of over 55% in size
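HEK293 cells carry an SMN2 minigene-luciferase reporter in which exon 7 inclusion puts luciferase in frame. Cells were seeded at 2000 cells/well, attached for 10-12 hours, then exposed to compounds for 30-36 hours at 37C before ONE-Glo luminescence.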
FLuc counter: qHTS profiling assay for firefly luciferase inhibitor/activator using purifed enzyme and Km concentrations of substrates (counterscreen for miR-21 project); AID 588342, 2011; purified FLuc, Km substrates, luminescence inhibition; Potency, µM (highest dose often 57.5 µM), inactives show at the top dose activity change, negative = inhibition, actives largely listed as inhibitors; 6.9% of 360,000 active; Luciferin 4-monooxygenase (Photinus pyralis), P08659;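 note: plate controls were vehicle for no effect and reference inhibitor for full effect; nearly all actives have a fitted effect of over 55% in size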
Target sequence (P08659 whole entry, looked up): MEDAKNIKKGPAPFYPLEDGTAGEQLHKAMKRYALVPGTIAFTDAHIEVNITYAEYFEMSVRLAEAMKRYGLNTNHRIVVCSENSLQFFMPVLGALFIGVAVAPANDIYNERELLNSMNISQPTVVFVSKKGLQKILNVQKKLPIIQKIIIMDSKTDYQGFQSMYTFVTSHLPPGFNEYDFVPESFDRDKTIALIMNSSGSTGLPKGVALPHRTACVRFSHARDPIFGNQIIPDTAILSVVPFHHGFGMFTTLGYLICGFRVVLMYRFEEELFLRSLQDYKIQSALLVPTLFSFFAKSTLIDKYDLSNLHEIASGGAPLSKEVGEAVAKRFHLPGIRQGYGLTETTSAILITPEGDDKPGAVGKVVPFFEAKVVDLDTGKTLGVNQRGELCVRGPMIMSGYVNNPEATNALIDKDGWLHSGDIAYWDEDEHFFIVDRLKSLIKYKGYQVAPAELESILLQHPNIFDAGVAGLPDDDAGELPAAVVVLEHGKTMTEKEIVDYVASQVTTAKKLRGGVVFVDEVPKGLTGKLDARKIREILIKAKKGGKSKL
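Purified P. pyralis luciferase, 10 nM final, with Km-level 10 uM D-luciferin and 10 uM ATP in 50 mM Tris acetate pH 7.5, 10 mM Mg acetate, 0.01% Tween-20, 0.05% BSA; 6-point qHTS titration about 60 µM downward; luminescence read.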
KinaseGlo FLuc: Counterscreen for Luciferase (Kinase-Glo TM) Inhibition; Potency, µM (series often up to 38.3 µM), inactives show at the top dose activity change, negative = inhibition, actives largely listed as inhibitors; Kinase-Glo luciferase, ATP luminescence, 8 min; Luciferin 4-monooxygenase (Photuris pensylvanica), Q27757; AID 1379, 2008; 0.28% of 200,000 active; note: % is set by controls: 0 for no effect and ±100 for the full control effect; nearly all actives have a fitted effect of over 60% in size
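Compounds were added to a substrate mix at pH 7.2 (50 mM imidazole, 10 uM ATP, within the enzyme's linear range), followed by Kinase-Glo detection reagent; luminescence was measured after 8 minutes at ambient temperature.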
Rab9 promoter act: qHTS Assay for Rab9 Promoter Activators. Huh7 Rab9 promoter-luciferase reporter, luminescence, 24 h. Potency, µM (top dose mostly 9.22 µM), without a hit: at the top dose activation, negative = inhibition, usual class: activators. 2.8% of 320,000 active; note: % of control where 0% means no effect; nearly all actives have a fitted effect of over 60% in size
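Measured in stably transfected Huh7 cells bearing a Rab9 promoter–luciferase construct: 24 h compound treatment at 37 °C, followed by luminescence detection.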
NPC1 prom act: qHTS Assay for NPC1 Promoter Activators; 2.4% of 320,000 active; Potency, µM (highest dose often 9.22 µM), for inactives: at the top dose activation, hits mostly activators; Huh7 NPC1 promoter luciferase reporter, 24 h; note: % of control where 0% means no effect; nearly all actives have a fitted effect of over 60% in size
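In 1536-well qHTS, Huh7 cells harboring an NPC1 promoter–luciferase construct received compound for 24 h; activation was quantified by luminescence following luciferase reagent addition.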
ELG1 genotox: qHTS screen for small molecules that induce genotoxicity in human embryonic kidney (HEK293T) cells expressing luciferase-tagged ELG1. HEK293T ELG1-luciferase reporter, luminescence, 16 h. Potency, µM (doses to about 46 µM), without a hit: at the top dose activity change, positive = activation, usual class: activators. 1.3% of 330,000 active; note: % of control where 0% means no effect; nearly all actives have a fitted effect of over 60% in size
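Genotoxicity was scored as increased ELG1-luciferase reporter signal, measured by ONE-Glo luminescence (30 min, room temperature). Compound or vehicle exposure of the HEK293T reporter cells lasted 16 hr at 37°C.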
The depositor's hits bear a star; ? = inconclusive; . = no result given; [ ] = dose if it differs, or a comment. In the library only some 7.4% were active in any assay of this set; here they are far more common. Calls come from the whole dose curve; as a rule, active = well fitted curve in the direction sought with a large enough effect; inconclusive = small, poorly fitted or top-dose-only effect, or another doubt; inactive = no such curve, though single readings can be large; an effect the other way counts as inactive or inconclusive. Potency is the fitted concentration of half-maximal effect.

SMILES | SMN2 splice up | FLuc counter | KinaseGlo FLuc | Rab9 promoter act | NPC1 prom act | ELG1 genotox
Cc1ccccc1OC[C@H](O)CO | -9%[20.6 µM] | . | 2%[17.1 µM] | . | . | .
O=C(CC1C(=O)OCCN1Cc1ccccc1)Nc1cccc(Cl)c1 (configuration not stated) | -9% | 3% | . | . | . | .
Cc1ccc(C2=C/C(=C/c3cccs3)C(=O)O2)cc1 | -16%[1.84 µM] | 0.38µM* | -12% | 0% | 2% | 4%
Cc1nn(-c2ccccc2)c(Cl)c1/C=N/NC(=O)c1ccccc1F | . | 8.5µM* | . | 2.2µM* | ? | ?
N#Cc1cc2c(OCC(O)CN3CCN(C(c4ccccc4)c4ccccc4)CC3)cccc2[nH]1 (configuration not stated) | -4% | . | . | . | . | .
COc1ccc(CN2C(=O)CS/C2=N/N=C/c2ccccc2)cc1 | . | 17µM* | . | 23% | 16% | ?
CCN1C(=O)C2(c3ccccc31)c1c(oc3ccc(C)cc3c1=O)C(=O)N2CCCOC(C)C (configuration not stated) | -3% | -7% | . | . | . | .
CC(C)N(C(=O)Cn1cc(S(=O)(=O)Cc2ccc(C(F)(F)F)cc2)c2ccccc21)C(C)C | . | 5% | . | . | . | .
CCCOc1cccc(C(=O)Nc2ccc(Br)cc2F)c1 | 13µM* | 2.7µM* | -2% | ? | ? | ?
C[C@@H]1CC[C@H]2[C@H](C)C3[C@H](C[C@H]4[C@@H]5CC=C6C[C@@H](O)CC[C@@]6(C)[C@@H]5C[C@@H](O)[C@]34C)N2C1 (some centres not stated) | 2%[9.22 µM] | . | 0%[7.66 µM] | . | . | .
Cc1ccc(C)c(NS(=O)(=O)c2ccc3c(c2)n(C)c(=O)n3C)c1 | . | 3% | . | . | . | .
CC(=O)Nc1ccc(NS(=O)(=O)c2c(C(=O)N3CCCCCC3)c(C)n(C)c2C)cc1 | . | 1% | . | . | . | .
Cc1cc(N/N=C/c2ccccc2)nc(N)n1 | . | 17µM* | . | 27% | 27% | ?
Cc1ccc(/C=C/c2nnc(-c3ccc(C)cc3)o2)cc1 | -12% | -16% | -6% | -6% | 1% | 3%
CCCc1cc2c(=O)c(-c3ccc4c(c3)OCCO4)coc2cc1OS(C)(=O)=O | ? | 5.4µM* | 5% | 3.2µM* | ? | 0%
O=C(Nc1ccc(Cl)cc1)OCc1cncs1 | -26% | 15µM* | -4% | ? | ? | 7%
COc1ccccc1C1CC(=O)Oc2cc3c(cc21)OCO3 (configuration not stated) | . | . | 1%[39.9 µM] | . | . | .
COCCN(CCOC)C(=O)c1cc2sc3ccccc3c2s1 | -18% | -16% | 12% | 9% | -2% | 7%
Cc1c2ccccc2c(CSC(=N)N)c2ccccc12 | -39%[9.22 µM] | . | -7%[7.66 µM] | . | . | .
CN(C(=O)c1cccc(Nc2ccc(-c3ccc4c(c3)OCCO4)nn2)c1)C1CCCCC1 | -59% | 0.95µM* | ? | ? | ? | -21%
O=C(Oc1ccccc1/C=C\C(=O)c1cc2ccccc2o1)c1cccc(F)c1 | -106% | 8.5µM* | 2% | ? | 23% | ?
CC1(C)CC(=O)c2c(O)cc(OCc3ccc([N+](=O)[O-])cc3)cc2O1 | 16% | 4.8µM* | -3% | 3.5µM* | 2.5µM* | ?
COc1cccc(N=c2oc3ccc(OC)cc3cc2-c2nc3ccccc3[nH]2)c1 | ? | 19µM* | -19% | . | . | .
CC(=O)c1ccc(OCc2cc(C(=O)N3CCC[C@H]3CO)no2)cc1 | . | -3% | . | 10% | -5% | 3%
CCCn1c(-c2ccc(F)cc2)nc2c(N3CCN(C)CC3)nc(C)nc21 | -11% | . | -6% | . | . | .
SMILES | SMN2 splice up | FLuc counter | KinaseGlo FLuc | Rab9 promoter act | NPC1 prom act | ELG1 genotox
COc1c(O)ccc(/C=C(\C#N)c2nc3ccccc3[nH]2)c1[N+](=O)[O-] | 18% | 27µM* | -2% | 12% | 6% | 1%
Cc1ccc(-c2c(C)sc(=NC(=O)c3ccco3)n2C)cc1 | ? | 0.95µM* | -10% | 2.5µM* | 1.6µM* | 17%
Cc1c(C(=O)NC2CCCCC2C)oc2ccccc12 (configuration not stated) | . | 13µM* | . | 5% | -1% | -17%
c1ccc(CSc2nnc3ccc(-c4cccs4)nn23)nc1 | ? | . | 3% | 10% | 4% | 7%
CCOC(=O)c1cc2cc(OC)ccc2[nH]1 | -3% | 12µM* | -3% | 4µM* | 3.5µM* | ?
COCC(C)n1c(C)cc(C(=O)CSc2ccc(NC(C)=O)cc2)c1C (configuration not stated) | -40% | -19% | -5% | ? | ? | 7.9µM*
CCOC(=O)C(C)NC(=O)c1cc2c(=O)[nH]c3ccc(C)cc3c2s1 (configuration not stated) | 6% | 3% | . | . | . | .
O=C(Nc1cccc(-c2csc(Nc3ccccc3)n2)c1)c1ccccc1 | . | 1.7µM* | . | ? | ? | -3%
CCCCN(C)C(=O)c1cc2cc3ccc(OC)cc3nc2s1 | 6.3µM* | 0.76µM* | ? | 0.45µM* | 0.5µM* | ?
CN(C)c1ccc(NC(=O)CN2CCc3ccccc3C2)cc1 | . | 24µM* | . | ? | 29% | ?
CCOC(=O)c1c(N)sc(-c2ccccc2)c1C | 14% | 17µM* | -2% | 2% | -2% | ?
c1ccc(OCCCc2nc(-c3ccccn3)no2)cc1 | ? | ? | -2% | 4%[1.84 µM] | ? | 18µM*
Cn1c(=O)c(C(=O)Nc2cnccn2)c(O)c2ccccc21 | 13µM* | 2% | 4% | ? | 13% | 16%
O=C(Nc1ccccn1)c1ccc(Br)s1 | . | 11µM* | . | 4µM* | 1.8µM* | ?
O=C(COC(=O)C(Cc1c[nH]c2ccccc12)NC(=O)c1ccc(Br)cc1)c1ccc(Cl)cc1 (configuration not stated) | . | -2% | . | . | . | .
O=C(Cc1sc(-c2ccccc2)nc1-c1ccccc1)Nc1ccccc1 | 12% | -19% | -5% | -4% | 0% | 6%
COc1ccc(Cl)cc1NC(=O)CSc1nc(-c2ccco2)cc(C(F)(F)F)n1 | 3% | -2% | . | . | . | .
Cc1cc(C)n(-c2cc(C(C)(C)C)nc3c(-c4ccc(Cl)cc4)cnn23)n1 | -7% | ? | -2% | 6% | -3% | 3%
CC(=O)N1CCC2(CC1)CCN(c1ccccn1)CC2 | 0% | . | -4% | . | . | .
Cn1cccc1-c1nc2ccc(NC(=O)c3cccs3)cc2[nH]1 | 41% | ? | 1% | 3% | 0% | ?
COc1cccc(NC(=O)CCc2c(C)nn(-c3ccc(N4CCOCC4)nn3)c2C)c1 | . | ? | . | 15% | 6% | 5%

Bioassay records (PubChem)
